Sampled rows, rich in hits. Any-hit rate of the full collection: about 2.5%.
ASK1 inh: ASK1 kinase inhibitors, primary screen, biochemical, AlphaScreen; 22,000 compounds, 0.99% hits; AlphaScreen MKK6 phosphorylation by ASK1, luminescence; Mitogen-activated protein kinase kinase kinase 5 (Homo sapiens), Q99683; inhibition, % at 7.44 µM; in the data active means inhibition above about 35%;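 further: 0% = median of compound wells and 100% = no enzyme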
ULK1 primary: ULK1 kinase inhibitors, primary screen, biochemical, AlphaScreen. Serine/threonine-protein kinase ULK1 (Homo sapiens), O75385. AlphaScreen Atg13 phosphorylation by ULK1, luminescence. inhibition, % at 5.96 µM. 30,000 compounds, 1.9% hits. AID 1259251, 2017; in the data active means inhibition above about 43%;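 further: 0% = median of compound wells and 100% = no enzyme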
The depositor's hits bear a star; / = no result given; ! = not active in a repeat.

SMILES	ASK1 inh	ULK1 primary
CN(C)S(=O)(=O)Nc1ccc(-c2ccnc(Nc3ccc(S(N)(=O)=O)cc3)n2)cc1	3	48*
CN(C)c1cccc(Nc2ccc(N3CCC(C(=O)NCc4ccccc4)CC3)nn2)c1	15	10
Cc1nn(C)c(C)c1-c1cc(N)nc(N)n1	6	0
Cc1cnc(-c2ccc(N3CCOCC3)nc2)nc1Nc1ccc(Oc2ccccc2)cc1	2	-8
CC(=O)c1cccc(-c2nc(NCc3cccnc3)c3[nH]cnc3n2)c1	-1	54*
COc1cc(Nc2cc(Nc3ccccc3)ncn2)cc(OC)c1OC	8	-2
CC(=O)Nc1ccc(Nc2nc(-c3ccc(N4CCOCC4)nc3)ncc2C)cc1	-3	59*
Cc1nc(Nc2cc(Nc3ccccn3)c(C(F)(F)F)cn2)cc(-c2cncnc2)n1	22	32
c1nc2nc(Nc3ccc(N4CCOCC4)cc3)nc(NC3CC3)c2[nH]1	-12	56*
CNS(=O)(=O)c1ccccc1Nc1cc(Nc2cc(-c3cncnc3)nc(C)n2)ncc1C(F)(F)F	14	73*
Cc1cnc(Nc2ccc3ncccc3c2)nc1NC1CC1	8	71*
CC(=O)Nc1ccc(Nc2nc(Nc3ccncn3)nc3c2ncn3-c2ccccc2)cc1	5	-49
CCCNc1nc(Nc2cccc(N(C)C)c2)nc2c1ncn2Cc1ccc(C(F)(F)F)cc1	18	15
COc1cc2nc(Nc3ncccn3)nc(Nc3ccc(N4CCOCC4)cc3)c2cc1OC	-1	-7
O=C1c2ccccc2-c2n[nH]c3cccc1c23	-43	76*
CN(C)CCOC(c1ccccc1)c1ccc(Br)cc1 (stereo unspecified)	/	7
NC(=O)c1ccccc1Nc1cc(NC(=O)Cc2ccc(F)cc2)ncc1C(F)(F)F	10	31
CC(C)n1cnc2c(Nc3ccccc3)nc(-c3ccc(C(N)=O)cc3)nc21	7	68*
O=C(Nc1ccccc1)Nc1cnn(-c2ccc3c(c2)C(O)CCC3)c1 (stereo unspecified)	14	-19
Cc1cccnc1NC(=O)c1ccccc1[N+](=O)[O-]	/	24
COc1cc(Nc2nc(Nc3ccc4c(c3)OCO4)c3[nH]cnc3n2)cc(OC)c1OC	6	52*
CCCNc1nc(NCCCN2CCCC2=O)ncc1C	0	8
c1ccc(Nc2nccc(NCCN3CCOCC3)n2)cc1	6	-13
O=C1c2c(O)cccc2C(C2OC(CO)[C@@H](O)[C@H](O)[C@H]2O)c2cc(CO)cc(O)c21 (stereo partly specified)	/	-1
Nc1nc(Nc2ccc(Oc3ccccc3)cc2)cc(N2CCOCC2)n1	-5	-12
SMILES	ASK1 inh	ULK1 primary
O=C(Nc1ccc(N2CCOCC2)cc1)C1CCN(c2ccc(Nc3ccc(N4CCOCC4)cc3)nn2)CC1	-15	-16
COCCNc1cc(-c2cncc(-c3ccc(C)cc3)c2)nc(C)n1	/	-3
O=C(Nc1ccc(N2CCOCC2)cc1)c1cnc(N2CCCC2CO)s1 (stereo unspecified)	-1	-23
CC(C(=O)Nc1cnn(-c2cccc(C(=O)Nc3ccc(N4CCOCC4)cc3)c2)c1)c1ccccc1 (stereo unspecified)	-11	-12
CO[C@H]1[C@@H]([C@@]2(C)O[C@@H]2CC=C(C)C)[C@]2(CC[C@H]1OC(=O)/C=C/C=C/C=C/C=C/C(=O)O)CO2	/	-1
Cn1cc(-c2ccc3cnc(Nc4ccc(-n5cnc(N6CCOCC6)n5)cc4)nc3n2)cn1	22	7
N[C@H](Cc1ccccc1Cl)c1nc2ccc(-c3ccncc3)cc2[nH]1	-7	-2
CC(=O)Nc1ccc(Nc2nc(Cl)nc3c2ncn3C(C)C)cc1	-19	47*
c1cc(-n2cnc(N3CCOCC3)n2)ccc1Nc1ncc2ccc(-c3cn[nH]c3)cc2n1	7	74*
O=C(NCCCN1CCCC1=O)c1ccnc(Nc2ccncc2)c1	6	6
CC(=O)c1cccc(-c2nc(NCc3ccccc3)c3[nH]cnc3n2)c1	-1	-2
OCCNc1nc(N2CCOCC2)nc2c1ncn2-c1ccccc1	6	7
O=C(Cc1ccc(F)cc1)Nc1cc(Nc2ccccc2CO)c(C(F)(F)F)cn1	13	18
O=C(NCc1ccccc1)c1cnc(NC2CCC(O)CC2)s1 (stereo unspecified)	9	7
CCC(=O)/C=C/n1c(=S)oc2ccccc21	/	48*
Cc1cnc(Nc2ccc(N3CCOCC3)cc2)nc1Nc1ccccc1C(N)=O	-59	95*
Fc1ccc(Nc2nccc(-c3cncc(N4CCOCC4)c3)n2)cc1	22	17
NC(=O)c1ccc(-c2nc(Nc3ccc(N4CCOCC4)cc3)c3ncn(C4CCCCC4)c3n2)cc1	0	44*
Nc1cccc(-c2nc(Nc3ccccc3)c3[nH]cnc3n2)c1	10	-14
Cc1cnc(-c2c(C)noc2C)nc1NCCN1CCOCC1	-12	6
O=C(NCCN1CCOCC1)c1cccc(-n2ncc3cc(Nc4ccccc4)c(N4CCOCC4)cc32)c1	-29	65*
COc1ccc(C(=O)Nc2ccc3oc(-c4ccc(F)cc4)cc(=O)c3c2)cc1	/	11
O=C(OC[C@H]1O[C@H](OC(=O)c2cc(O)c(O)c(OC(=O)c3cc(O)c(O)c(O)c3)c2)[C@H](OC(=O)c2cc(O)c(O)c(OC(=O)c3cc(O)c(O)c(O)c3)c2)[C@@H](OC(=O)c2cc(O)c(O)c(OC(=O)c3cc(O)c(O)c(O)c3)c2)[C@@H]1OC(=O)c1cc(O)c(O)c(OC(=O)c2cc(O)c(O)c(O)c2)c1)c1cc(O)c(O)c(OC(=O)c2cc(O)c(O)c(O)c2)c1	/	86*
Cc1ncn(-c2ccc(Nc3nccc(-c4ccc(N5CCC6(CC5)OCCO6)c(C#N)c4)n3)cc2)n1	1	-1
O=C(NCc1cccnc1)c1csc(Nc2ccc(-n3ccnc3)cc2)n1	-23	7
SMILES	ASK1 inh	ULK1 primary
NC(=O)c1ccccc1Nc1ccnc(Nc2ccc(N3CCOCC3)cc2F)c1	5	-8
O=C(Nc1ccccc1)c1csc(N2CCN(Cc3ccc4c(c3)OCO4)CC2)n1	5	13
FC(F)(F)c1ccc(Nc2nc(Nc3ccc(N4CCOCC4)cc3)c3[nH]cnc3n2)cc1	25	29
CC(C)C[C@H](O)C(=O)N1CCC(C(=O)Nc2ccc3[nH]ncc3c2)CC1	-10	2
O=C(NC1CC1)c1cncc(Nc2ccccn2)c1	-5	4
COc1cc(N2CCOCC2)ccc1Nc1cc(Nc2ccccc2NC(C)=O)c(C(F)(F)F)cn1	11	88*
c1cc(Nc2nccc(Nc3ccc(N4CCOCC4)cc3)n2)ccn1	10	28
COc1ccc(CCNc2nc(Nc3ccccc3)nc3nc[nH]c23)cc1	22	4
O=C(Cc1cn(-c2ccc(Nc3ccc(N4CCOCC4)cc3)nn2)c2ccccc12)Nc1ccccc1	13	10
N[C@@H](Cc1ccc(Br)cc1)C(=O)N1CCC(c2nc(-c3ccncc3)no2)CC1	8	72*
CC(C)n1cnc2c(Nc3ccc(N4CCOCC4)cc3)nc(Nc3cnccn3)nc21	6	65*
Cn1cc(-c2ccc3cnc(Nc4ccc(-n5cnc(N6CCCC(O)C6)n5)cc4)nc3c2)cn1 (stereo unspecified)	6	79*
Cn1nnc(-c2ccc(Nc3nccc(-c4ccc5nc(C6CC6)[nH]c(=O)c5c4)n3)cc2)n1	-22	44*
CCOc1nc2cccc(C(=O)OC(C)OC(=O)OC3CCCCC3)c2n1Cc1ccc(-c2ccccc2-c2nn[nH]n2)cc1 (stereo unspecified)	/	53*
Nc1nc(Nc2ccc3ncccc3c2)nc2nc[nH]c12	3	40
COc1ccc(-c2ncc(C)c(Nc3ccccc3)n2)cn1	11	-24
CC(=O)Nc1ccc(Nc2ncnc3c2nc(-c2ccc(N4CCOCC4)nc2)n3C(C)C)cc1	-2	-4
CCCNC(=O)c1ccnc(Nc2nc3ccccc3n2C)c1	-4	18
CCOC(=O)c1ccccc1O	/	54*
CCN(CC)C(=O)C1CCCN(c2ncc(C(=O)NCCOc3ccccc3)s2)C1 (stereo unspecified)	-20	-11

Source: PubChem (The Scripps Research Institute Molecular Screening Center)
